G9a inh: blocks human histone lysine methyltransferase G9a | Q96KQ7 | G9a H3K9 monomethylation, AlphaScreen, 2 h | Potency, µM (top dose mostly 102 µM), without a hit: at the highest dose activity, negative = inhibition, most hits filed as inhibitors | 350,000 compounds, 8.8% hits | AID 504332; further: on the % scale 0 is the no-effect control and ±100 the full control effect; nearly all actives have a fitted effect of over 75% in size
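AlphaScreen detection with an anti-monomethyl H3K9 antibody quantified product after a 2 h room-temperature reaction containing 500 nM biotinylated H3K9 peptide, 20 µM SAM and 20 nM enzyme, which had been preincubated 15 min with compound.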
Sfp inh: inhibitors of Bacillus subtilis Sfp phosphopantetheinyl transferase; Biochemical Sfp PPTase activity, qHTS; Potency, µM, without a hit: largest response in the series, negative = inhibition, usual class: inhibitors; Q9F4F7; 310,000 compounds, 3.5% hits;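 further: the enzyme is Sfp with the accession as filed and its product quenches rhodamine fluorescence; 0% = enzyme reaction without inhibitor and -100% = no enzyme wells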
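Step 1, compound plus 15 nM Sfp-PPTase, 15 min, room temperature. Step 2, add rhodamine-CoA (5 uM) and BHQ-2-YbbR (12.5 uM). Step 3, read 525/598 nm fluorescence at 0 and 30 min.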
PLK1 PBD inh: inhibitors of human PLK1 polo-box domain binding; Plk1 PBD binding of FITC phosphopeptide, fluorescence polarization; P53350; 360,000 compounds, 2.8% hits; AID 720504; Potency, µM, for inactives: max response, negative = inhibition, hits mostly inhibitors; further: series mostly up to about 57 µM; on the % scale 0 is the no-effect control and ±100 the full control effect; nearly all actives have a fitted effect of over 65% in size
BAZ2B block: inhibitors of human BAZ2B bromodomain; 360,000 compounds, 4.4% hits; Potency, µM (doses to about 114 µM), without a hit: at the top dose activity change, negative = inhibition, most hits filed as inhibitors; Q9UIF8; AlphaScreen BAZ2B-H3K14Ac peptide displacement; further: on the % scale 0 is the no-effect control and ±100 the full control effect; nearly all actives have a fitted effect of over 60% in size
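BAZ2B 50 nM plus b-H3(5-23)K14Ac 50 nM, PBS pH 7.4/0.01% Tween-20, 30 min RT; compound added (max 110 uM), 30 min RT; streptavidin donor/Ni-chelate acceptor beads 10 ug/mL final, 20 min dark; AlphaScreen read.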
JMJD2A Tudor: blocks the human JMJD2A Tudor domain | O75164 | AlphaScreen JMJD2A-Tudor / H3K4me3 peptide binding | Potency, µM (top dose mostly 114 µM), without a hit: at the top dose activity change, negative = inhibition, actives largely listed as inhibitors | 390,000 compounds, 4.4% hits; further: on the % scale 0 is the no-effect control and ±100 the full control effect; nearly all actives have a fitted effect of over 50% in size
HP1b chromo inh: HP1-beta chromodomain-methylated histone interaction inhibition. P83916. AlphaScreen HP1-beta / biotin-H3K9me3 peptide binding. Potency, µM (highest dose often 114 µM), for inactives: top-dose activity change, negative = inhibition, actives largely listed as inhibitors. 390,000 compounds, 0.56% hits; further: nearly all actives have a fitted effect of over 70% in size
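Compound inhibition of the preformed complex between 50 nM HP1-beta and 50 nM biotinylated H3K9me3 peptide was read by AlphaScreen. Buffer was PBS pH 7.4 with 0.01% Tween-20. Incubations ran 30 min at room temperature, with 10 ug/mL donor/acceptor beads.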
Starred values were filed as active, the others as inactive; ? = inconclusive; . = no result given; [ ] = dose if it differs, or a comment. Hits are enriched below; roughly 12% of the tested compounds scored in any of these assays. The call rests on the fitted dose curve; in most records, active means well fitted curve in the direction sought with a large enough effect; inconclusive means small, poorly fitted or top-dose-only effect, or another doubt; inactive means no such curve, though single readings can be large; an effect the other way counts as inactive or inconclusive. Potency means the concentration at half of the fitted maximal effect.

SMILES | G9a inh | Sfp inh | PLK1 PBD inh | BAZ2B block | JMJD2A Tudor | HP1b chromo inh
Clc1ccc(-c2nnc3sc(Cc4cccs4)nn23)c(Cl)c1 | 39.8µM* | 1.2% | -5.6% | -32.4% | -21.6% | 37.1%
N#Cc1ccc(CN2CCC3(CC2)CCN(C(=O)c2cccc(F)c2)CC3)cc1 | -1.8%[12.7 µM] | 13.9% | . | . | . | .
CCOC(=O)CNC(=O)/C=C/c1ccc2c(c1)OCO2 | 3.7% | 13.0% | -9.8% | -16.0% | -2.0% | 17.8%
O=C(COC(=O)COc1cccc(C(F)(F)F)c1)NC1CCCC1 | -6.4% | . | -6.7% | ? | -19.3% | 26.9%
O=C(Nc1nnc(C2=COCCO2)o1)c1cccc(Br)c1 | 44.9% | 14.9% | -4.5% | 70.8µM* | -2.8% | 34.6%
COc1ccc(CN(C)CCc2ccccn2)c(OC)c1OC | 7.8%[2.33 µM] | ? | -6.7% | 28.2µM* | 1µM* | ?
O=C1C2CC=CCC2C(=O)N1c1ccc(N2CCN(c3ccccn3)CC2)c([N+](=O)[O-])c1 (stereo not given) | ? | -9.3% | -2.5% | 8.91µM* | ? | 2.0%
COc1ccc(CCn2c(NN)nc3c2c(=O)[nH]c(=O)n3C)cc1 | . | 50.1µM* | -2.5% | -17.2% | -22.8% | 35.8%
COc1cc(C(=O)O)cc(OC)c1OCc1cc(C(=O)O)oc1C | 50.1µM* | 16.9% | -9.7% | ? | ? | -4.8%
O=C(O)c1ccc(OCCn2ccnc2)cc1 | ? | 14.8% | -5.2% | 79.4µM* | ? | 17.2%
CC(C)Cc1cc(C(=O)Nc2sc3c(c2C#N)CCC3)no1 | 44.7µM* | 56.2µM* | 23.8µM* | 5.1% | -4.1% | 5.0%
CCN(CC)CCCCC1CCN(CC(=O)N2c3ccccc3C(=O)Nc3cccnc32)CC1 | . | 13.4% | . | . | . | .
C(=N\Nc1nn[nH]n1)/c1ccccc1 | 35.5µM* | 44.7µM* | -6.9% | ? | 89.1µM* | 26.8%
CCOc1ccccc1Nc1nc(N)nc(CSc2nncn2C)n1 | -22.4%[12.7 µM] | 13.6% | -1.0% | 2.3% | -1.3% | 14.3%
CCc1nnc(NC(=O)CCC(=O)NC2CCCC2)s1 | 32.5% | 8.1% | 6.5% | -0.5% | 7.0% | 34.5%
Cc1cccc(NC(=O)CCC(=O)N/N=C/c2cc([N+](=O)[O-])ccc2O)c1 | 11.4% | 12.6% | -7.7% | 0.8% | -18.9% | ?
COc1ccccc1CCNC(=O)CN1C(=O)c2ccccc2S1(=O)=O | -1.2% | . | 4.8% | -2.3% | -4.6% | 17.1%
CCc1ccc(CN(Cc2cn[nH]c2-c2ccc(OC)cc2)C(=O)Nc2ccc(C)c(F)c2)cc1 | -34.7%[59 µM] | . | . | 13.9% | 6.0% | 67.0%
CCn1c2ccccc2c2cc(NC(=O)COC(=O)c3ccc(NC(=O)CC#N)cc3)ccc21 | ? | . | -15.0% | ? | -15.5% | 0.4%
Cc1nc(SCC(=O)Nc2ccc(Cl)cc2C(F)(F)F)[nH]c(=O)c1Cc1ccccc1 | 5.7%[59 µM] | . | . | 0.2% | -8.2% | 0.5%
CC1CCC2C(=O)N3C(CCC(C)[C@H]3c3ccccc3Br)C(=O)N2C1c1ccccc1Br (stereo not given in full) | . | -3.1% | . | . | . | .
c1ccc(-c2csc(NC3CCCCC3)n2)cc1 | 50.1µM* | -7.7% | -15.7% | -30.3% | -23.3% | -11.7%
COC(=O)N1CCC2(CC1)CN(C(=O)Nc1cccc(F)c1)C2 | 11.7%[12.7 µM] | 15.4% | . | . | . | .
Nc1cc2nsnc2cc1Br | ? | 39.8µM* | ? | 12.0%[57.1 µM] | -34.7% | ?
CS(=O)(=O)N1CCC2(CC1)CN(c1ccc(-c3ccccc3)cc1)C2 | -5.4%[12.7 µM] | 3.8% | . | . | . | .
SMILES | G9a inh | Sfp inh | PLK1 PBD inh | BAZ2B block | JMJD2A Tudor | HP1b chromo inh
CC(C)C[C@H]1CNC(=O)C(=O)N1C[C@H](Cc1ccc(O)cc1)NC(=O)Cc1ccccc1 | . | . | -4.0% | . | . | .
COC(=O)c1c(NC(=O)CS(=O)(=O)c2ccc(C)cc2)sc2c1CCCC2 | -4.7%[59 µM] | . | . | -19.7% | ? | 1.0%
Cc1ccc(C(=O)N2CCC3(CC2)NCCc2[nH]cnc23)cc1C | . | 13.4% | -5.0% | -11.5% | -15.2% | 18.6%
COc1cc(NC(=O)c2cccc3c2C(=O)N(C2CCCCC2)C3)cc(OC)c1OC | ? | -28.8% | ? | ? | ? | -0.7%
Cc1cc(-c2n[nH]c(=S)n2/N=C/c2c[nH]c3ccccc23)n[nH]1 | 0.794µM* | -28.7% | -4.1% | -22.3% | 10µM* | 10.9%
O=C(Nc1nnc(C2CCCCC2)s1)C1CC(=O)N(c2ccccc2)C1 (stereo not given) | 0.2% | 5.9% | -7.5% | 0.8% | -15.8% | 46.0%
C=C(CN(C)C)C(=O)c1ccc(C)cc1C | . | . | 2.67µM* | . | 79.4µM* | 31.6µM*
COc1ccccc1N1CC(C(=O)Nc2nnc(SCc3cccnc3)s2)CC1=O (stereo not given) | . | -16.0% | -11.4% | -2.6% | -15.2% | 36.8%
Cc1cccc(C)c1NC(=S)NC(=O)c1ccc(Br)o1 | 39.8µM* | 5.9% | 5.97µM* | ? | -13.2%[11.4 µM] | -14.2%
CC(Oc1ccccc1)C(=O)OCC(=O)N1CC(=O)Nc2ccccc21 (stereo not given) | 10.1% | 7.6% | -15.8% | -13.9% | 0.7% | 45.2%
O=C(NCc1ccccc1)c1ccc(NC(=O)C2CCCO2)cc1 (stereo not given) | 20µM* | 17.8% | 9.0% | -30.7% | -6.2% | 35.7%
CCNC(=S)NNC(=O)c1cc(-c2cccnc2)nc2ccccc12 | 44.7µM* | 10.2% | -21.0% | 5.4% | -20.4% | 22.9%
COC(=O)c1c(NC(=S)Nc2ccc(F)cc2[N+](=O)[O-])sc2c1CCCCC2 | 35.5µM* | 14.1µM* | ? | ? | ? | -31.3%
COc1ccc(CNc2ncnc3c2[nH]c2ccccc23)cc1 | 50.1µM* | -24.4% | 5.0% | -22.1% | ? | -9.3%
COc1ccc(C)cc1S(=O)(=O)NC(C)c1cnn(-c2ccccn2)c1C (stereo not given) | . | . | -12.3% | . | -4.4% | 15.6%
C[C@H](NC(=O)[C@H](Cc1ccccc1)NC(=O)c1cc2cc(Cl)ccc2n1C)C(=O)O | 10.4% | 28.0% | -4.0% | -1.4% | -21.2% | 19.2%
O=S(=O)(c1ccc(NC(=S)N2CCN(c3ccccc3F)CC2)cc1)N1CCOCC1 | -31.2% | 13.5% | 18.9µM* | -35.5% | -17.3%[11.4 µM] | -12.1%
CN(C)CCOc1ccc(-c2c(-c3ccccc3)sc3ccccc23)cc1 | . | . | -10.5% | . | 39.8µM* | ?
CCCCCNc1nc2sc3c(c2c(=O)n1-c1cccc(Cl)c1)CCN(C)C3 | 50.1µM* | 0.8% | -1.7% | -23.3% | -20.5% | -5.4%
COC(CNC(=O)C(=O)Nc1cc2c3c(c1)CCN3C(=O)CC2)OC | 24.3% | 9.6% | -6.7% | -2.1% | -3.4% | 12.3%
CSc1cccc(NC(=O)c2cc3c(COC(C)=O)cnc(C)c3oc2=O)c1 | 0.0%[12.7 µM] | . | . | -15.7% | -12.9% | 14.8%
COc1ccc2c(C)cc(SCC(=O)Nc3cc(C(N)=O)cc(C(N)=O)c3)nc2c1 | -31.1% | 44.7µM* | -6.5% | ? | -16.9% | 38.4%

Assay outcomes as filed in PubChem.
